{"source": "PubChem BioAssay AID463173", "about": "(ICCB-Longwood Screening Facility, Harvard Medical School, 2010)", "note": "In all, about 52,000 compounds went through this assay and about 4,300 (8.3%) were called active. Rule as the data show it: active = survival mostly below about 52% (no sharp cut-off); inactive = mostly above about 56%. The list comes from a sample in which actives are over-represented; it also holds similar structures and randomly drawn compounds.", "data": [{"system": "DeltatarO mutant", "experiment": "growth inhibition of S. aureus wild type versus tarO mutant, primary screen, teichoic acid synthesis inhibitors, RN4220, OD600 (AID 463173)", "settings": "OD600, 18 h, stronger effect = lower value, screened at 18.75 µg/mL (by protocol)", "values": [{"molecule": "COCCNC(=O)C(=O)NCC(c1cccnc1)N1CCN(c2ccccc2F)CC1", "note": "(stereo not given)", "survival": "70% (inactive)"}, {"molecule": "CCOC(=O)c1sc(N2C(=O)c3oc4ccccc4c(=O)c3C2c2ccc(C(C)(C)C)cc2)nc1C", "note": "(stereo not given)", "survival": "51% (active)"}, {"molecule": "O=S(=O)(Nc1ccc(O)c(Sc2nc3ccccc3s2)c1)c1cc(Cl)ccc1Cl", "survival": "-8% (active)"}, {"molecule": "CCN(CC)c1ccc(-c2nc(-c3ccco3)no2)cc1[N+](=O)[O-]", "survival": "47% (inactive)"}, {"molecule": "CCOC(=O)c1cccc(NC(=O)c2cc3ccccn3n2)c1", "survival": "124% (inactive)"}, {"molecule": "COc1ccc(-c2cc3nc(-c4ccccc4)cc(C(F)(F)F)n3n2)cc1", "survival": "58% (inactive)"}, {"molecule": "CN(C)C=NC(=O)c1cc2c(n(-c3ccccc3)c1=O)CC(C)(C)CC2=O", "survival": "46% (inactive)"}, {"molecule": "CC(=O)NC(Cc1cccc(C)c1)C(=O)NC1CCN(c2nc(C)cc(C)c2C#N)CC1", "note": "(stereo not given)", "survival": "97% (inactive)"}, {"molecule": "COc1ccc2c(CNCc3cccs3)c(C(=O)O)n(Cc3ccc(C)cc3)c2c1", "survival": "77% (inactive)"}, {"molecule": "Cc1ccc(CSc2nc3cccnc3n2Cc2ccc(C(=O)NCCc3cccs3)cc2)cc1", "survival": "135% (inactive)"}, {"molecule": "COc1ccc(CCNC(=O)C(=O)NCC(c2ccc3c(c2)OCO3)N2CCOCC2)cc1OC", "note": "(stereo not given)", "survival": "69% (inactive)"}, {"molecule": "CCCNC(=O)C(C)n1nc(C)c2c(C)n(-c3ccccc3)nc2c1=O", "note": "(stereo not given)", "survival": "102% (inactive)"}, {"molecule": "O=C(COc1ccc(F)cc1)Nc1cccc(OCc2cc(=O)n3ccccc3n2)c1", "survival": "102% (inactive)"}, {"molecule": "COc1ccc2sc(N)nc2c1", "survival": "93% (inactive)"}, {"molecule": "COc1ccc(N2CCN(c3cc(C)nc4nc(-c5ccc(C)cc5)nn34)CC2)cc1", "survival": "53% (inactive)"}, {"molecule": "CC1CCc2c(sc3nnn(Cc4cccc(C(=O)OC(C)C)c4)c(=O)c23)C1", "note": "(stereo not given)", "survival": "78% (inactive)"}, {"molecule": "COc1ccc2c(c1)CC(C(=O)Nc1ccc(OC)cc1OC)CO2", "note": "(stereo not given)", "survival": "89% (inactive)"}, {"molecule": "CCOC(=O)c1ccc(NC(=O)CC2C(=O)N(c3ccc(F)cc3)C(=O)N2Cc2cccnc2)cc1", "note": "(stereo not given)", "survival": "95% (inactive)"}, {"molecule": "CC(=O)N1CCC2(CC1)OC(=O)C(C)=C2C(=O)Nc1cccc(Cl)c1C", "survival": "70% (inactive)"}, {"molecule": "O=C(O)CNCc1nc2ccccc2[nH]1", "survival": "95% (inactive)"}, {"molecule": "O=C(Oc1c(Cl)cc(Cl)c2cccnc12)N1CCCCCC1", "survival": "112% (inactive)"}, {"molecule": "COc1ccc(Cn2nnnc2C(C(C)C)N2CCc3ccccc32)cc1", "note": "(stereo not given)", "survival": "82% (inactive)"}, {"molecule": "COc1cc(NC(=O)Cn2ccn(-c3cc(C)cc(C)c3)c(=O)c2=O)cc(OC)c1", "survival": "71% (inactive)"}, {"molecule": "CCC(CC)c1nn2c(=O)cc(COc3ccc(NC(=O)c4ccccc4C)cc3)nc2s1", "survival": "81% (inactive)"}, {"molecule": "Cc1oc(-c2cccc(Cl)c2)nc1CSCC(=O)NCc1ccccc1Cl", "survival": "0% (active)"}, {"molecule": "O=C(COCc1cc(-c2cccs2)on1)NCc1ccc(Cl)cc1", "survival": "64% (inactive)"}, {"molecule": "COc1ccc(C2C(C(=O)Nc3cccnc3)=C(C)Nc3nc(-c4ccc(OC)c(OC)c4)nn32)cc1", "note": "(stereo not given)", "survival": "150% (inactive)"}, {"molecule": "CC(=O)N1CCCc2cc(S(=O)(=O)N3CCCCC3)ccc21", "survival": "47% (active)"}, {"molecule": "Cc1cc(N2CCC(C)CC2)nc2ccc(NC(=O)Cc3ccccc3Br)cc12", "survival": "46% (active)"}, {"molecule": "Cc1cc(C)c2oc(-c3ccc(Cl)c(NC(=O)c4cccs4)c3)nc2c1", "survival": "55% (active)"}, {"molecule": "Cc1ccc(CCNC(=O)c2c(C)oc3nc(C)nc(N4CCOCC4)c23)cc1", "survival": "106% (inactive)"}, {"molecule": "Cc1ccc(NC(=O)c2cc(S(=O)(=O)NC3CCCCCC3)ccc2F)cc1F", "survival": "92% (inactive)"}, {"molecule": "Cc1cccc(NC(=O)CSc2nc(-c3ccccc3Cl)nc3c2Cc2c(CO)cnc(C)c2O3)c1C", "survival": "117% (inactive)"}, {"molecule": "CC(=O)c1cccc(NC(=O)C2CCN(c3ncnc4c3nc3n4CCCCC3)CC2)c1", "survival": "84% (inactive)"}, {"molecule": "COc1cc(C(=O)NCC(c2cccnc2)N2CCc3ccccc3C2)cc(OC)c1OC", "note": "(stereo not given)", "survival": "76% (inactive)"}, {"molecule": "Cc1cc(C)c(NC(=O)Cn2cnc3c(oc4ccccc43)c2=O)c(C)c1", "survival": "69% (inactive)"}, {"molecule": "COc1ccc(C(C)=O)cc1CSc1nc(NCc2ccccc2)c2ccccc2n1", "survival": "89% (inactive)"}, {"molecule": "COc1ccc(-c2ccc(CCC(=O)O)n2-c2ccccc2C(F)(F)F)cc1", "survival": "116% (inactive)"}, {"molecule": "CN(Cc1ccccc1)C(=O)Cn1ncc2c3ccccc3n(Cc3cccc(Cl)c3)c2c1=O", "survival": "90% (inactive)"}, {"molecule": "Cc1cc(C)c2c(=O)cc(C(=O)NCCc3ccc(S(N)(=O)=O)cc3)oc2c1", "survival": "61% (inactive)"}, {"molecule": "COc1ccc(C)cc1NC(=O)CN1C(=O)CCc2cc(S(=O)(=O)N3CCOCC3)ccc21", "survival": "94% (inactive)"}, {"molecule": "Cc1ccc(NC(=O)CSc2nc(-c3ccco3)cc(C(F)(F)F)n2)c(C)c1", "survival": "63% (active)"}, {"molecule": "O=C(NCc1ccc(Cl)cc1)c1cnc(N2CCCCC2)c2ccccc12", "survival": "84% (inactive)"}, {"molecule": "COc1ccc(CCNC(=O)CN2C(=O)COc3ccc(C)cc32)cc1OC", "survival": "45% (active)"}, {"molecule": "CC(=O)Nc1ccc(S(=O)(=O)NCC2CCC(C(=O)NCCN(CC(C)C)CC(C)C)CC2)cc1", "note": "(stereo not given)", "survival": "61% (inactive)"}, {"molecule": "COc1ccc(CC(=O)NCCc2csc(-c3cccc(C)c3)n2)cc1", "survival": "68% (inactive)"}, {"molecule": "CCOC(=O)c1ccc(NC(=O)c2noc3c2CCCC3)cc1", "survival": "0% (active)"}, {"molecule": "CCc1ccccc1NC(=O)CN(c1cc(C(F)(F)F)ccc1Cl)S(=O)(=O)c1ccccc1", "survival": "44% (active)"}, {"molecule": "CSc1nc2sc3c(c2c(=O)n1Cc1ccccc1)CCC(C(C)(C)C)C3", "note": "(stereo not given)", "survival": "114% (inactive)"}, {"molecule": "CCOc1ccc(CCNC(=O)C2COc3ccccc3C2)cc1OCC", "note": "(stereo not given)", "survival": "0% (active)"}, {"molecule": "CCOC(=O)c1c(NC(=O)CCCOc2ccc(Cl)cc2)sc2c1CCC2", "survival": "17% (active)"}, {"molecule": "CCN(CC)c1ccc(C=C2C(=O)OC3(CCCC3)OC2=O)cc1", "survival": "83% (inactive)"}, {"molecule": "CCc1ccccc1NC(=O)CSc1nc2c(c(=O)[nH]1)CN(Cc1ccccc1OC)CC2", "survival": "75% (inactive)"}, {"molecule": "Cc1ccc(CNC(=O)CCN2C(=O)COc3ccc(C)cc32)cc1", "survival": "50% (active)"}, {"molecule": "CCOC(=O)c1ccc(-n2c(-c3ccc(C)cc3)c(C)n3c4c(=O)n(C)c(=O)n(C)c4nc23)cc1", "survival": "75% (inactive)"}, {"molecule": "COc1ccc(Cl)cc1NC(=O)CN1c2ccccc2S(=O)(=O)c2ccccc21", "survival": "75% (inactive)"}, {"molecule": "Cc1cn2c(=O)cc(COc3ccc(NC(=O)c4cccc(F)c4)cc3)nc2s1", "survival": "125% (inactive)"}, {"molecule": "COc1ccccc1NC(=O)CN1C(=O)C(c2ccc(F)cc2)=NC12CCCCC2", "survival": "72% (inactive)"}, {"molecule": "N#C/C(=C\\c1ccc(-c2cc(Cl)ccc2Cl)o1)C(=O)Nc1ccccc1C(=O)O", "survival": "37% (active)"}, {"molecule": "CCn1cc(C(=O)N2CCN(c3ccccc3F)CC2)c(=O)c2cc(S(=O)(=O)N(C)C)ccc21", "survival": "122% (inactive)"}, {"molecule": "O=C(CSc1nnc(-c2ccc(Cl)cc2)o1)N1CCc2ccccc21", "survival": "96% (inactive)"}, {"molecule": "Cc1ccccc1-c1nn2c(=O)cc(CN3CCN(C(=O)c4ccccc4Br)CC3)nc2s1", "survival": "116% (inactive)"}, {"molecule": "CCC(C(=O)OC(C)C)n1cnc2sc3c(c2c1=O)CCC(C)C3", "note": "(stereo not given)", "survival": "93% (inactive)"}, {"molecule": "COC(=O)C12CC3CC(CC(C(=O)OC)(C1)C3=O)C2=O", "survival": "116% (inactive)"}, {"molecule": "COc1ccc(NS(=O)(=O)c2cc(-c3onc(C)c3C)ccc2C)c(OC)c1", "survival": "89% (inactive)"}, {"molecule": "COc1cccc(C(C(=O)NCc2ccco2)N(C(=O)Cn2nnc3ccccc32)C2CC2)c1OC", "note": "(stereo not given)", "survival": "107% (inactive)"}, {"molecule": "Cc1cccc(-c2nc3nc(C)cc(N4CCN(c5ccccc5)CC4)n3n2)c1", "survival": "60% (inactive)"}, {"molecule": "COc1ccc(CCn2c(=O)c3ccccc3n(CC(=O)Nc3cccc(C)c3)c2=O)cc1OC", "survival": "83% (inactive)"}, {"molecule": "CCCN(C(=O)c1cc2c(=O)n(CC)c3ccccc3c2s1)c1ccccc1F", "survival": "64% (inactive)"}, {"molecule": "Cc1ccc(-n2c3c(cc(C(=O)Nc4ccccc4C(N)=O)c2=O)C(=O)CC(C)(C)C3)cc1", "survival": "49% (inactive)"}, {"molecule": "COc1ccc(S(=O)(=O)c2c(O)c(C)cc(NC(=O)c3ccccc3)c2C(C)C)cc1", "survival": "80% (inactive)"}, {"molecule": "Cc1cccc(NC(=O)Cn2c(=O)n(CCCCCC(=O)NCc3ccccc3)c(=O)c3sccc32)c1", "survival": "62% (inactive)"}, {"molecule": "CCOc1ccc(NC(=O)CCS(=O)(=O)c2cc3c4c(c2)CCN4C(=O)CC3)cc1", "survival": "74% (inactive)"}, {"molecule": "COc1cc(OC)c(C2C(C(=O)Nc3ccccc3)=C(C)Nc3ncnn32)cc1OC", "note": "(stereo not given)", "survival": "72% (inactive)"}, {"molecule": "Cc1ccc2nc(-c3ccc(NC(=O)C(F)(F)F)cc3)sc2c1", "survival": "98% (inactive)"}, {"molecule": "COc1cc(NC(=O)CSc2nc(-c3ccc(C(C)C)cc3)no2)cc(OC)c1", "survival": "91% (inactive)"}, {"molecule": "Cc1ccc(C(=O)n2nc(C)c(S(=O)(=O)N3CCCCCC3)c2C)cc1", "survival": "91% (inactive)"}, {"molecule": "COc1ccc(C(=O)Nc2ccccc2)cc1S(=O)(=O)Nc1ccc(Br)cc1", "survival": "78% (inactive)"}, {"molecule": "CCOc1ccc(-c2cc(NC(=O)c3cccc(Cl)c3)c(C(=O)OC)s2)cc1", "survival": "77% (inactive)"}, {"molecule": "CC1CCN(C(=O)CSc2nc(-c3ccc(F)cc3)cc(C(F)(F)F)n2)CC1", "survival": "37% (active)"}, {"molecule": "CC(C)NC(=O)C1CCN(Cc2ccccc2Cl)CC1", "survival": "92% (inactive)"}, {"molecule": "COc1ccc(C(NC(C)=O)c2ccc(OC)cc2)cc1", "survival": "77% (inactive)"}, {"molecule": "CCc1nnc2c(NCc3cccc(OC)c3)nc3ccccc3n12", "survival": "89% (inactive)"}, {"molecule": "CC(=O)c1ccc(S(=O)(=O)Nc2cccc(-c3ccc(N4CCCC4)nn3)c2)cc1", "survival": "89% (inactive)"}, {"molecule": "O=C(Nc1c(C(=O)Nc2ccc(F)cc2)oc2ccccc12)c1ccccc1F", "survival": "40% (active)"}, {"molecule": "CN1C(=O)CSC1=Nc1cccc(C(=O)O)c1", "survival": "89% (inactive)"}, {"molecule": "CC(C)Cc1nn2c(=O)cc(COC(=O)c3ccc4c(c3)OCO4)nc2s1", "survival": "73% (inactive)"}, {"molecule": "Cc1cccc(CNC(=O)CN2C(=O)CCn3nc(-c4cn(C)c5ccccc45)cc32)c1", "survival": "119% (inactive)"}, {"molecule": "COc1ccccc1Nc1c2c(nc3ccc(NC(=O)c4cccc(OC)c4OC)cc13)CCCC2", "survival": "46% (active)"}, {"molecule": "CCCC12CN3CC(CCC)(CN(C1)C3c1ccc(OC(C)C)cc1)C2=O", "note": "(stereo not given)", "survival": "21% (active)"}]}]}
